Consider 35 molecules from PubChem BioAssay AID2358 (The Scripps Research Institute Molecular Screening Center, 2010).

The campaign covered roughly 1,900 compounds. About 1,000 (53%) were called active. So high a share suggests a set chosen from earlier hits. Not all results are given here. Unmarked numbers belong to inactive results.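 Rule for the calls: active = mean PP1 inhibition above a set limit taken from the earlier primary screen (cut at about 15% in these data); inactive = the rest.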

As usually defined, the inhibition is the drop in the measured response relative to a control, in per cent.

The target of the experiment is Serine/threonine-protein phosphatase PP1-alpha catalytic subunit (Homo sapiens) (UniProt P62136). The experiment in a line: PP1 phosphatase inhibitors, confirmation, biochemical, fluorescence, OMFP substrate, triplicate (AID 2358). Conditions: purified PP1alpha, at 6.7 µM, active compounds read high.
Serine/threonine-protein phosphatase PP1-alpha catalytic subunit (Homo sapiens), sequence (P62136 whole entry, looked up): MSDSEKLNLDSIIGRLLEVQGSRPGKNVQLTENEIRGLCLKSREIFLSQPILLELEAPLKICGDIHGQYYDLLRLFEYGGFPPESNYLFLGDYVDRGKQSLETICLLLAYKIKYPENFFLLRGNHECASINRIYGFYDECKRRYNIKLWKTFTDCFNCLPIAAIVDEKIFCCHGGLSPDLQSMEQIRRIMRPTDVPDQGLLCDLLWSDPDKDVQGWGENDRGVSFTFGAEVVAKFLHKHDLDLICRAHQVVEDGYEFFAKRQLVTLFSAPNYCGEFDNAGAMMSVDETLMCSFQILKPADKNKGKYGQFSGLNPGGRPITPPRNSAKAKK
As to `CCn1c(SCC(=O)Nc2cc(C)ccc2C)nnc1-c1cnccn1`, the inhibition is -2.85%. For the molecule `Oc1c(C(c2ccccn2)N2CCOCC2)ccc2cccnc12` (stereo not given), the inhibition is 69.3% (active). In the case of `Cc1ccc(NC(=O)COc2ccc(/C=C3/NC(=O)NC3=O)cc2)cc1`, the inhibition is 16.6% (active). In the case of `Cc1ccc(Cn2nnc3c(=O)[nH]c(C4CCN(S(=O)(=O)/C=C/c5ccccc5)CC4)nc32)cc1`, the inhibition is 20.5% (active).

Regarding `C=CCn1c(=NC(=O)c2ccc(S(=O)(=O)N3CCCC3)cc2)sc2cc(NC(C)=O)ccc21`, the inhibition is 23.1% (active). Under `O=C1C(=O)N(CC2COc3ccccc3O2)c2ccccc21` (stereo not given) stands 1.9%. Turning to `N=c1n(Cc2ccc(Cl)cc2)c2ccccc2n1CC(O)c1ccco1` (stereo not given), the inhibition is -2.68%. Take `Cc1ccc(Nc2nc(CSc3nnnn3-c3ccccc3)cc(=O)[nH]2)cc1`: the inhibition is 26% (active). Consider `CCCOc1ccc(C2C(C(=O)c3ccc(C)o3)=C(O)C(=O)N2CCCn2ccnc2)cc1` (stereo not given), for which the inhibition was 37.2% (active). `Cc1ccc(-n2nc3ccc(NC(=O)/C=C/c4ccco4)cc3n2)cc1C`: the inhibition was 14.7%. Regarding `C/C(=N\c1nc2ccccc2n1C)c1cc(Cl)ccc1O`, the inhibition is -7.49%. For `Oc1c(Cl)cc(Cl)c(Cl)c1Cc1c(O)c(Cl)cc(Cl)c1Cl`, the inhibition was 22.2% (active). On to `CC(C)OC(=O)c1cc(NC(=O)C2C3CCC(O3)C2C(=O)O)cc(C(=O)OC(C)C)c1` (stereo not given), for which the inhibition was 5%. For the molecule `COc1cnc(-c2ccccn2)nc1Oc1ccc(C(C)(C)C)cc1`, the inhibition is 32.3% (active).

For `N#Cc1c(-c2ccccc2)nc(SCc2cccc(C(F)(F)F)c2)[nH]c1=O`, the inhibition was 14.1%. In the case of `CCNS(=O)(=O)c1ccc(NC(=O)Nc2cccc(C(F)(F)F)c2)cc1`, the inhibition was 4.33%. As for `OCCCN1c2ccccc2Nc2nnc(-c3ccccc3)cc21`, the inhibition was 27.3% (active). As for `O=[N+]([O-])c1ccccc1/C=N/n1c(COc2ccccc2)n[nH]c1=S`, the inhibition is -1.61%. On to `CCC(=C/c1sc2ccc3ccccc3c2[n+]1C)/C=C1\Sc2ccc3ccccc3c2N1C`, for which the inhibition was 62.5% (active). Consider `Cc1ccc(CSCC2Nc3ccc(C(=O)N4CCN(c5ccc(F)cc5)CC4)cc3NC2=O)cc1` (stereo not given), for which the inhibition was 22.6% (active). In the case of `CCOc1ccc(NC(=O)c2ccc(NC(=O)COC(=O)c3ccc(NC(=O)CC#N)cc3)cc2)cc1`, the inhibition is 47.8% (active).

On to `C#CCOCCOCCOCCNc1nc(N2CCN(C(=O)CCCCCCCCCCNC(=O)Cn3cc(CCCCCN)nn3)CC2)nc(N2CCN(C(=O)CCCCCCCCCCNC(=O)[C@H](CO)n3cc(CCCSC)nn3)CC2)n1`, for which the inhibition was 50.9% (active). In the case of `CSc1ccc(/C=N\NC(=O)COc2ccc(Cl)cc2Br)cc1` it was -1.13%; in that of `Clc1ccc2c(c1)C1=C(C(c3ccncc3)O2)C(c2ccc(Br)cc2)n2ncnc2N1` (stereo not given), 18.4% (active). `C=CCn1c(=S)[nH]c2scc(-c3ccco3)c2c1=O`: the inhibition was 7.08%.

As to `O=C(Nc1cccc(-c2nc3ccccc3[nH]2)c1)c1ccc(C(=O)Nc2cccc(-c3nc4ccccc4[nH]3)c2)cc1`, the inhibition is 2.51%. Under `Oc1c(CN2CCN(c3ccc(F)cc3)CC2)cc(Cl)c2cccnc12` stands 39.1% (active). Turning to `COc1ccccc1NC(=O)CSc1nc2sc3c(c2c(=O)n1-c1ccccc1)CCN(C)C3`, the inhibition is 10.6%. As for `C=C1c2c(Cl)ccc(O)c2C(O)=C2C(=O)[C@]3(O)C(O)=C(C(N)=O)C(=O)[C@@H](N(C)C)[C@@H]3[C@@H](O)C12` (stereo not given in full), the inhibition was 7.26%. On to `O=[N+]([O-])/C=C/c1ccc2c(ccn2Cc2ccccc2)c1`, for which the inhibition was 13.8%. For the molecule `CN1CCN(CCCNC(=O)c2ccc(/C=C3\Oc4ccccc4N(Cc4ccc(Cl)cc4)C3=O)cc2)CC1`, the inhibition was 6.35%.

In the case of `Cc1ccc(-c2cc(C(=O)N/N=C/C=C/c3ccco3)c3ccccc3n2)cc1C`, the inhibition is 9.2%.

Turning to `Nc1ccc2nc3c(=O)[nH]c(=S)[nH]c3nc2c1`, the inhibition is 34% (active).

As for `C=CCN(CC=C)S(=O)(=O)c1ccc(C(=O)Nc2nc3c(s2)CCc2ccccc2-3)cc1`, the inhibition was 27.9% (active). As for `O=C(CSc1nnc(C2CC2)n1Cc1ccccc1)Nc1cccnc1Cl`, the inhibition was -0.54%.
